# Test results from ChEMBL document CHEMBL2218924, “A broad activity screen in support of a chemogenomic map for kinase signalling research and drug discovery” (Biochem J, 2013).
# Legend:
# [1] = biological target: T1, Ephrin type-B receptor 1 (Homo sapiens) (UniProt P54762); conditions: at 1 µM
# T1 sequence (whole entry): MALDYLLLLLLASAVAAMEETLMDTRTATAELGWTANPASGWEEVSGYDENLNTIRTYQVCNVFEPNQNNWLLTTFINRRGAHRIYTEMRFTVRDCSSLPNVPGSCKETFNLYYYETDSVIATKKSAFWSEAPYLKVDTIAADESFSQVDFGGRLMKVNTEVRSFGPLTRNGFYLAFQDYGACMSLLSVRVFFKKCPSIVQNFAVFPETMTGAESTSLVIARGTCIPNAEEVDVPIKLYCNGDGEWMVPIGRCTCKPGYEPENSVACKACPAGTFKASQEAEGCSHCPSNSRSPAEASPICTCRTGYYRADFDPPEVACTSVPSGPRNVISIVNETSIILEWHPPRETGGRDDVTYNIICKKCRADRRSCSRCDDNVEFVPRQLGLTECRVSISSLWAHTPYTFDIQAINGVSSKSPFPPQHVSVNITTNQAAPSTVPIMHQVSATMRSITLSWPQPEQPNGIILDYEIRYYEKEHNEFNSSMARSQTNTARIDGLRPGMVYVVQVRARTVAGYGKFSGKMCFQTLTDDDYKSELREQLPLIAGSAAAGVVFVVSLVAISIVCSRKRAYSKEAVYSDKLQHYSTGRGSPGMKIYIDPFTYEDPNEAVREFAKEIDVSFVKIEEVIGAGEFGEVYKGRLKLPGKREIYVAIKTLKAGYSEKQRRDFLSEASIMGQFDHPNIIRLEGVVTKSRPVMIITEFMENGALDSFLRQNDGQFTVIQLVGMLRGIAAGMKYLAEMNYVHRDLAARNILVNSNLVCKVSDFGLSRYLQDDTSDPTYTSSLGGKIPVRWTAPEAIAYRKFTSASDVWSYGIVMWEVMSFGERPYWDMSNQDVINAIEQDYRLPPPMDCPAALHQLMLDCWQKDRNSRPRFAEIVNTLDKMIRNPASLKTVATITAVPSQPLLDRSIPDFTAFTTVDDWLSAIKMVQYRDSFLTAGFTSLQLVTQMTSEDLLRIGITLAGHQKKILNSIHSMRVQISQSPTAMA
# [2] = biological target: T1, Ephrin type-B receptor 1 (Homo sapiens); conditions: at 10 µM
# [3] = biological target: T2, Ephrin type-B receptor 2 (Homo sapiens) (UniProt P29323); conditions: at 1 µM
# T2 sequence (whole entry): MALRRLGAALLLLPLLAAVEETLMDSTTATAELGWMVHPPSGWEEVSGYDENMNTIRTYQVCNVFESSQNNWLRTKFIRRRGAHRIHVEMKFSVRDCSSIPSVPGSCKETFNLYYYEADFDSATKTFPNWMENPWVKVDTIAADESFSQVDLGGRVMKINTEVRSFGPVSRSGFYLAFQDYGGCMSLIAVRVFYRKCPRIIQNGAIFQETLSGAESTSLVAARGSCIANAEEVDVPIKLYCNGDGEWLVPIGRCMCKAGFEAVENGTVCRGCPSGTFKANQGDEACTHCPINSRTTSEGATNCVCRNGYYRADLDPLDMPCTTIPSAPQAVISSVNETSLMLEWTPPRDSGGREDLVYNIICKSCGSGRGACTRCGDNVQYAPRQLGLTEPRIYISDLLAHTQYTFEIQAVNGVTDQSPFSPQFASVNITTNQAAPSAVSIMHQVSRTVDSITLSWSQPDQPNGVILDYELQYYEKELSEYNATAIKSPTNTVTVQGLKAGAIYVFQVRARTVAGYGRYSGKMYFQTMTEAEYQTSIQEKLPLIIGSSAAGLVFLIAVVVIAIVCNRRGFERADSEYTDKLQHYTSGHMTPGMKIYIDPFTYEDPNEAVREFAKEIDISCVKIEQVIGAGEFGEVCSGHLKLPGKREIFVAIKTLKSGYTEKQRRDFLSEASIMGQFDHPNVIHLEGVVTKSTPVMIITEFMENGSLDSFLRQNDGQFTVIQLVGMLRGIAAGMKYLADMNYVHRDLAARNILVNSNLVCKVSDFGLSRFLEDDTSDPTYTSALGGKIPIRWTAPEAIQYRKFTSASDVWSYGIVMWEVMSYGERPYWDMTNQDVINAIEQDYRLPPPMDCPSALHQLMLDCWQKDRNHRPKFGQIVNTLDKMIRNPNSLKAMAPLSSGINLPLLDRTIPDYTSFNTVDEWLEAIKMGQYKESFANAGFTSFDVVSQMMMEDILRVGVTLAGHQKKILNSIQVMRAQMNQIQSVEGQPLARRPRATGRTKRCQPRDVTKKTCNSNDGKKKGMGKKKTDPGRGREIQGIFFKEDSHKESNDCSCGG
# [4] = biological target: T2, Ephrin type-B receptor 2 (Homo sapiens); conditions: at 10 µM
# [5] = biological target: T3, Ephrin type-B receptor 3 (Homo sapiens) (UniProt P54753); conditions: at 10 µM
# T3 sequence (whole entry): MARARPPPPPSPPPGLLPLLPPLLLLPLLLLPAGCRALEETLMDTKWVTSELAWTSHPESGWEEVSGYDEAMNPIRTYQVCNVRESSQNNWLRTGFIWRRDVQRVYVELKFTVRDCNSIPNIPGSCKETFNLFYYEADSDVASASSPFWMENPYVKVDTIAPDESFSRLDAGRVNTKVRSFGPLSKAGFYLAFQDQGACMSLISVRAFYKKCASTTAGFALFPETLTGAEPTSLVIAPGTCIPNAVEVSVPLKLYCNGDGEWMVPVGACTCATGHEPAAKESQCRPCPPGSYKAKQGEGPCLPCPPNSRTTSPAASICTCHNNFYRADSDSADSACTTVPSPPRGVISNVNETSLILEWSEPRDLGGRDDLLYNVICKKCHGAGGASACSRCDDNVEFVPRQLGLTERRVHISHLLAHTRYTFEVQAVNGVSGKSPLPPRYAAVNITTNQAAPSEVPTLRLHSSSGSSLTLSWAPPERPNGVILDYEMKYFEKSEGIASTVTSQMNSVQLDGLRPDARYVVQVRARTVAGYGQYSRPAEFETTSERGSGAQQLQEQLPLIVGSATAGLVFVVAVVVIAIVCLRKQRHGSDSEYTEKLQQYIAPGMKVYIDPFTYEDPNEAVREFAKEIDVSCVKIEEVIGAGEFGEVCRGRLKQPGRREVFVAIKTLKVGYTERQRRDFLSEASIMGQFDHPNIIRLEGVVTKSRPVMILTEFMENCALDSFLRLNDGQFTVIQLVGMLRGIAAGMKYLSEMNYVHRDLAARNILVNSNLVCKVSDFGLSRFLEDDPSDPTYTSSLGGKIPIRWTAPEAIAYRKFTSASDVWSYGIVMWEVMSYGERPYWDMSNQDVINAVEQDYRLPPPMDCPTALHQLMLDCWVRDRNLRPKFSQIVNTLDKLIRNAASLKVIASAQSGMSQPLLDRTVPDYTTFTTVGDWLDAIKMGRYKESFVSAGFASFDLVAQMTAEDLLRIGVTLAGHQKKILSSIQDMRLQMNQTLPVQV
# [6] = biological target: T4, Ephrin type-B receptor 4 (Homo sapiens) (UniProt P54760); conditions: at 1 µM
# T4 sequence (whole entry): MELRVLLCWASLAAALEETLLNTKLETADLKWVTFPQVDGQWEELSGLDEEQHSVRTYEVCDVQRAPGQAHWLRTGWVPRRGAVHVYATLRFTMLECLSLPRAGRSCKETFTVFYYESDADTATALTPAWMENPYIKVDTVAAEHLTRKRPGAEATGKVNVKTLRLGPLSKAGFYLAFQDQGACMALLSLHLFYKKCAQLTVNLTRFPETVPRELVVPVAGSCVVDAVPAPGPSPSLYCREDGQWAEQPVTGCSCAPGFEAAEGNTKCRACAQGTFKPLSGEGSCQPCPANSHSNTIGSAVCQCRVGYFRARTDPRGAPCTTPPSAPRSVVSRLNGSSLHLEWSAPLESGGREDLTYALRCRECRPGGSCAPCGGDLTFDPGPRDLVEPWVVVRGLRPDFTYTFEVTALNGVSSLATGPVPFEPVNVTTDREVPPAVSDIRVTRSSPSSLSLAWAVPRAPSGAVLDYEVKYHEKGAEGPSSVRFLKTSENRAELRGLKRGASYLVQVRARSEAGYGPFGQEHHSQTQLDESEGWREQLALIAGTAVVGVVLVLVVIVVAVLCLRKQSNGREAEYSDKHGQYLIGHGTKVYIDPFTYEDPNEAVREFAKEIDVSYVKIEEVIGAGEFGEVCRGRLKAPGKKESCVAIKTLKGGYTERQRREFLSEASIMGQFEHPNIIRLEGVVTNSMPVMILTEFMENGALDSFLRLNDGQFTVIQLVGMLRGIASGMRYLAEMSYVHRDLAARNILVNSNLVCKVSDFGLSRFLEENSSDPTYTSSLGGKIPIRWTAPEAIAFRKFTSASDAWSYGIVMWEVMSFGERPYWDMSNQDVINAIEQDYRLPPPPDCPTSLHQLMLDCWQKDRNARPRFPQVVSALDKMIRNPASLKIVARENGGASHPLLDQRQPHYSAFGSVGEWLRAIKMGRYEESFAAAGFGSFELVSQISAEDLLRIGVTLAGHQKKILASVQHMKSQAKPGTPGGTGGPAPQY
# [7] = biological target: T4, Ephrin type-B receptor 4 (Homo sapiens); conditions: at 10 µM
# [8] = biological target: Receptor tyrosine-protein kinase erbB-4 (Homo sapiens) (UniProt Q15303); conditions: at 1 µM
# Receptor tyrosine-protein kinase erbB-4 (Homo sapiens), sequence (Q15303 whole entry): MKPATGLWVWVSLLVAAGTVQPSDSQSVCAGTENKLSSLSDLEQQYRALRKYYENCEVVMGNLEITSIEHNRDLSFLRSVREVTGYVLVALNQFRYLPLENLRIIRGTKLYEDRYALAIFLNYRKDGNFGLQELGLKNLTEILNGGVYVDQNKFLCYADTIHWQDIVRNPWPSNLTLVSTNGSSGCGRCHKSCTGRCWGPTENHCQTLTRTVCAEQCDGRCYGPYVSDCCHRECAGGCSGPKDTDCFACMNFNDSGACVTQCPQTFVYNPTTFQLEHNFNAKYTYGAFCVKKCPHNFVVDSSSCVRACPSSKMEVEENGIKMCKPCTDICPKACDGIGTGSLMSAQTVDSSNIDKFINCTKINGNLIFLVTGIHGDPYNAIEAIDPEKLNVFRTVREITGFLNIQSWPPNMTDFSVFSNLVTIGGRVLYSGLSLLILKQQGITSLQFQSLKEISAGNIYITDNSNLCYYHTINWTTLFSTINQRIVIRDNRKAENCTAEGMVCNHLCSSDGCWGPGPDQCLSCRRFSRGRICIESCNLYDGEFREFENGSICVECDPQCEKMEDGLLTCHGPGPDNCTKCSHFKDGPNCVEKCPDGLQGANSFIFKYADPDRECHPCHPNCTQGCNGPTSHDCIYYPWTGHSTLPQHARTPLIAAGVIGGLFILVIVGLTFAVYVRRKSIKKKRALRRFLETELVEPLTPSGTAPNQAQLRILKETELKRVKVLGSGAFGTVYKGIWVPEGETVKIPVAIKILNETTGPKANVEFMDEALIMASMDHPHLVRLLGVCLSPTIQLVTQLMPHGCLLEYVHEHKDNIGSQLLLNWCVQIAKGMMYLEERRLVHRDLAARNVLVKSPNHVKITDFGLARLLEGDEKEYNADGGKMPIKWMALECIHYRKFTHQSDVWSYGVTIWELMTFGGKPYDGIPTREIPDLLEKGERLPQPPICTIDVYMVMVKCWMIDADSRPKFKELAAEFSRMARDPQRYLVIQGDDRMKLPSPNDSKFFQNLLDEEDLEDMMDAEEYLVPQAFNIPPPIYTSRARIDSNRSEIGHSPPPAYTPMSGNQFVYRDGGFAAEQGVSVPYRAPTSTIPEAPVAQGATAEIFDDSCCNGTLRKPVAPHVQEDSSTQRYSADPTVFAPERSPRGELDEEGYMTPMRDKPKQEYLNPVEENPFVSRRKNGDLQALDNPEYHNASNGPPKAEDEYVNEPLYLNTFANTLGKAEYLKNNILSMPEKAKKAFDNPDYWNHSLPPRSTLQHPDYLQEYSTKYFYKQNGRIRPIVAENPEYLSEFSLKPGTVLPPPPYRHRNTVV
# [9] = biological target: Receptor tyrosine-protein kinase erbB-4 (Homo sapiens) (UniProt Q15303); conditions: at 10 µM
# [10] = biological target: Focal adhesion kinase 1 (Homo sapiens) (UniProt Q05397); conditions: at 1 µM
# Focal adhesion kinase 1 (Homo sapiens), sequence (Q05397 2-1052 limits assumed): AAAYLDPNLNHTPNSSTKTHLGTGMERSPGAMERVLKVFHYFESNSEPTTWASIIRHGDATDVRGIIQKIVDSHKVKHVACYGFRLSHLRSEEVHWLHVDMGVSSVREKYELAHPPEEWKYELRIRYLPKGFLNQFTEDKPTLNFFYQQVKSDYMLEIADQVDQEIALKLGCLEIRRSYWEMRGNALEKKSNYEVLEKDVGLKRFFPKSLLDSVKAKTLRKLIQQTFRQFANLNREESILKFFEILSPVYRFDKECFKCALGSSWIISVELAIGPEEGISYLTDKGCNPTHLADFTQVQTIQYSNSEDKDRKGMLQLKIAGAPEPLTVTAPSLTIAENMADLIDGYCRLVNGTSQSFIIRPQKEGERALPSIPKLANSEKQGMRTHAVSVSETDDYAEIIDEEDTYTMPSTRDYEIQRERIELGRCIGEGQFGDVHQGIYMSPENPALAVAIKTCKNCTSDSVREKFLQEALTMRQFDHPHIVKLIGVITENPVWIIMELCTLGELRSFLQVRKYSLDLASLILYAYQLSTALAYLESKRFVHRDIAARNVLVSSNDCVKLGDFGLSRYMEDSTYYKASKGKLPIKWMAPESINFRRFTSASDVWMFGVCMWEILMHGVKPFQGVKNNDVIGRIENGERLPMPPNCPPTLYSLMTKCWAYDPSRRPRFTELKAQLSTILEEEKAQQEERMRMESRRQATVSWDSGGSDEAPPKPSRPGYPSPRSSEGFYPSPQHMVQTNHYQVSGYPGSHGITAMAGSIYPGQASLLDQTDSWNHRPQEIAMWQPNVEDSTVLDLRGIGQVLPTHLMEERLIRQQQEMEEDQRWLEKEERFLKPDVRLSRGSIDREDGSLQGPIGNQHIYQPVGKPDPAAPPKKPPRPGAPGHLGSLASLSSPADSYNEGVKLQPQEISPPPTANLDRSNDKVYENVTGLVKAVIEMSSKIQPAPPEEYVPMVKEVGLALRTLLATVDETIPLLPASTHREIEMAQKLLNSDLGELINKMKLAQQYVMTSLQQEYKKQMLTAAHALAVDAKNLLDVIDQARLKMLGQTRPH
smiles,measurement,setting,value
Oc1c2ccccc2c2c3c(cccc13)N=N2,residual activity,[1],91%
same,residual activity,[2],29%
same,residual activity,[3],101%
same,residual activity,[4],95%
same,residual activity,[5],81%
same,residual activity,[6],89%
same,residual activity,[7],55%
same,residual activity,[8],104%
same,residual activity,[9],97%
same,residual activity,[10],52%
